Hits are enriched below; roughly 1.5% of the tested compounds scored in any of these assays.
NSD2 inh: NSD2 histone methyltransferase inhibitors, primary screen, biochemical, AlphaScreen, single concentration, set 2 | AID 743445, 2014 | inhibition, % at 12.5 µM | NSD2 peptide methylation, 120 min | 310,000 tested, 0.54% active | Histone-lysine N-methyltransferase NSD2 (Homo sapiens), O96028; in the data active = inhibition above about 50%
CASP6 VEID inh: human caspase-6 inhibitors, primary screen, biochemical, VEID-R110 fluorescence, single point, set 2 | P55212 | purified caspase-6, Z-VEID-R110 cleavage fluorescence | inhibition, % at 12.5 µM | 350,000 tested, 0.53% active;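 active = mean inhibition across replicates at least about 35%, with every replicate also reaching that limit, limit read from the data; inconclusive = only one of the two criteria met; inactive = neither criterion met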;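 also: 0% = median of neutral control wells and 100% = no fluorescence left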
RAD52 anneal inh: RAD52 DNA annealing inhibitors, primary screen, biochemical, FRET, single point, set 2. DNA repair protein RAD52 homolog (Homo sapiens), P43351. recombinant RAD52 DNA annealing, FRET fluorescence. inhibition, % at 18.7 µM. 360,000 tested, 0.46% active. AID 651710, 2012;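 active = every replicate showing at least 50% inhibition; inconclusive = mean inhibition at least 50% but not in every replicate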
MLL AF4-AF9 inh: inhibitors of AF4 peptide binding to AF9, primary screen, biochemical, AlphaScreen, biotin-AF4 peptide, FLAG-AF9, single point | Protein AF-9 (Homo sapiens), P42568 | inhibition, % at 10 µM | 350,000 tested, 0.47% active;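 active = every replicate reaching a set inhibition limit, whatever the replicate mean, cut at about 25% in these data; inconclusive = mean inhibition reaches that limit but some replicates miss it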;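 also: 0% = plate neutral control median and 100% = total signal loss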
Target sequence (P42568 whole entry, looked up): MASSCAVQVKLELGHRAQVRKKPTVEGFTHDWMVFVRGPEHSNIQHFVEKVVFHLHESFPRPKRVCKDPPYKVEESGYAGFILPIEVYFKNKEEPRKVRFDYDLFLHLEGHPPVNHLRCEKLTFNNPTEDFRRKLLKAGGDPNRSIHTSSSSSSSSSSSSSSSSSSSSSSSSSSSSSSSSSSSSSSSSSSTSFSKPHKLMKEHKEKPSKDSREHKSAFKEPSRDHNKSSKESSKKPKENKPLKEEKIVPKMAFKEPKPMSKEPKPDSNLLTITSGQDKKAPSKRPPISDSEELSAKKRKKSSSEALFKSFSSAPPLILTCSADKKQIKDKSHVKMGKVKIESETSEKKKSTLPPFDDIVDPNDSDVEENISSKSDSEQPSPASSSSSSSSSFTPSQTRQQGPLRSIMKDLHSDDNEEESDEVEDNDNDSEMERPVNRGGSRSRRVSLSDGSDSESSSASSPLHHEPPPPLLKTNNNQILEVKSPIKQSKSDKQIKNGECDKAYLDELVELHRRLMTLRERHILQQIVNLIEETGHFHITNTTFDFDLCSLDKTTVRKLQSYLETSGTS
miR122 inh: miR-122 Renilla sensor signal increase in Huh7, primary screen, miR-122 inhibitor project, cell-based, single point, plate reader. Huh7 miR-122 Renilla luciferase sensor, 48 h; neutral wells = 0, positive control = 100. activation (reporter increase), % at 12.5 µM. 340,000 tested, 0.3% active. AID 602342, 2012;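 active = mean replicate activation score at least 90 and every replicate individually at or above 90; inconclusive = only one of the two criteria met; inactive = neither criterion met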;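 also: higher luciferase means less miR-122 activity so hits act as miR-122 inhibitors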
Alpha artifact: AlphaScreen signal interference with preloaded methylated product, dose response, artefact control for NSD2 inhibitor project, biochemical, cherry-picked samples. AC35, µM (top dose mostly 10 µM), inactives show at the top dose activity change, negative = signal loss. AID 1053174, 2014. 1,500 tested, 9.4% active. AlphaScreen artifact counterscreen, preloaded methylated H4 peptide. shares compounds with NSD2 inh; call rule not given here
Numbers without * were called inactive; u = inconclusive; x = no result shown; [ ] = remark or other dose.

SMILES	NSD2 inh	CASP6 VEID inh	RAD52 anneal inh	MLL AF4-AF9 inh	miR122 inh	Alpha artifact
CCCn1c(CCl)nc2cc(S(=O)(=O)N3CCOCC3)ccc21	-1	0	-8	-6	6	x
Cc1csc(SCC(=O)Nc2ccc3c(c2)OCCO3)n1	62*	-1	8	-1	x	0%
CC(=O)N1[C@@H](CO)[C@H](c2ccccc2)C12CN(C(=O)c1ccccc1)C2	x	-1	-4	-3	x	x
COc1ccc(NC(=O)Nc2ccc3c(c2)CC(=O)N([C@H](C)CO)C[C@@H](C)[C@H](CN(C)S(=O)(=O)c2cn(C)cn2)O3)cc1	x	0	-12	-2	-5[16.7 µM]	x
CC(C)[C@@H]1COCn2nncc2CC[C@H](Cc2ccccc2)C(=O)N1	x	-3	6	12	x	x
O=C1ON=C(c2ccccc2)/C1=C/c1ccc(O)cc1	63*	8	-15	-4	-2	-3%
C[C@H](CO)N1C[C@H](C)[C@@H](CN(C)C(=O)C2CCCCC2)Oc2ncc(-c3ccncc3)cc2C1=O	x	-2	-6	-1	-1[16.7 µM]	x
CC(C)c1ccc(S(=O)(=O)c2nnn3c2nc(N2CCCCC2)c2ccccc23)cc1	3	x	x	x	x	x
Cc1ccc(NC(=S)N2CCC(NC(=O)c3ccc(F)cc3)CC2)cc1	61*	0	2	2	0	-1%
C[C@@H]1CN([C@H](C)CO)C(=O)Cc2cc(NS(=O)(=O)c3ccc(Cl)cc3)ccc2O[C@@H]1CN(C)C(=O)Nc1cccc2ccccc12	x	1	5	1	-6[16.7 µM]	x
O=C(O)CCC(=O)/C=C/c1ccccc1	2	4	1	-1	-3	x
O=C(CN1C(=O)NC2(CCOc3ccccc32)C1=O)c1ccc(Br)cc1 (configuration not stated)	2	3	-28	-6	x	x
COc1cccc(NC(=O)COC(=O)c2n[nH]c3ccccc23)c1	0	x	x	x	x	x
O=C(N=Nc1c(O)[nH]c2ccc([N+](=O)[O-])cc12)c1ccccc1[N+](=O)[O-]	10	1	-26	6	2	x
N#Cc1c(NC(=O)c2ccc(Br)o2)n(-c2ccccc2)c2nc3ccccc3nc12	177*	46*	-37	-7	20	1%
CCCC#Cc1ccc2c(c1)O[C@H](CN(C)C(=O)COC)[C@@H](C)CN([C@H](C)CO)S2(=O)=O	x	-1	-1	0	0[16.7 µM]	x
COc1ccc(NC(=O)N(C)C[C@H]2OCc3ccccc3-c3c(n(C)c4ccccc34)C(=O)N([C@@H](C)CO)C[C@@H]2C)cc1	x	9	17	-1	x	x
CS(=O)(=O)N(CC(=O)NCc1ccc2c(c1)OCO2)c1cccc(Cl)c1	106*	0	-8	0	-3	-2%
O=C(CC(=O)NCCc1ccccc1)NCCc1ccccc1	124*	-4	-7	-2	-5	-1%
Cc1ccc(CSc2nc3c(c(=O)[nH]2)C(c2ccncc2)C2=C(CCCC2=O)N3)cc1 (configuration not stated)	127*	x	x	x	0	-1%
COc1cccc(-c2nn3c(-c4ccco4)nnc3s2)c1	90*	x	x	x	2	-5%
COC(=O)Nc1ccc2c(c1)N(C(=O)CCN(C)C)c1ccccc1CC2	105*	1	-5	1	5	-3%
O=C(CCN1CCOCC1)NCC1COc2ccccc2O1 (configuration not stated)	56*	x	x	x	4	-2%
O=c1cc(C=NNc2ccccc2)[nH]c(=O)[nH]1	52*	-1	-42	-30	x	-5%
NS(=O)(=O)c1ccc(S(=O)(=O)N2CCN(C3CCCC3)CC2)cc1	118*	2	5	-1	-7	-1%
SMILES	NSD2 inh	CASP6 VEID inh	RAD52 anneal inh	MLL AF4-AF9 inh	miR122 inh	Alpha artifact
COc1cc(OC)c([N+](=O)[O-])cc1/C=N/NC(=O)c1ccncc1	81*	15	1	-5	x	0%
CCCCn1c(Cn2nc(C(=O)O)c3ccccc3c2=O)nc2cc(S(N)(=O)=O)ccc21	102*	0	-54	-5	x	-3%
O=C(O)c1cc(-c2ccco2)nn1-c1ccc(Cl)cc1	60*	50*	-25	2	x	-5%
CO[C@@H]1CN(C)C(=O)c2cc(NS(C)(=O)=O)ccc2OC[C@@H](C)N(C(=O)NC(C)C)C[C@H]1C	x	x	x	x	8[16.7 µM]	x
O=c1cc(-c2ccccc2)nc2cc(-c3ccc(Br)cc3)[nH]n12	-6	1	-9	-1	8	x
O=C1CCC[C@@H]2c3[nH]c4ccccc4c3CCN12	x	2	-6	4	x	x
CCc1ccc(N2CN=c3s/c(=C\c4ccccc4)c(=O)n3C2)cc1	61*	-3	-8	2	0	3%
C[C@H](CO)N1C[C@H](C)[C@H](CN(C)C(=O)CN(C)C)Oc2ncc(-c3ccc(C(=O)N(C)C)cc3)cc2C1=O	x	-1	-12	-7	1[16.7 µM]	x
O=C1CCCC2=C1C(c1ccc(O)c(O)c1)c1c(ccc3ncccc13)N2 (configuration not stated)	77*	62*	2	4	-6	0%
CN(C)CCCN(C(=O)c1ccc(S(=O)(=O)N2CCc3ccccc3C2)cc1)c1nc2ccc(F)cc2s1	x	2	-1	2	-8	x
N=C1/C(=C/c2coc3ccccc3c2=O)C(=O)N=C2SC(c3ccco3)=NN12	84*	x	x	x	4	-3%
Cn1c(SCC(=O)Nc2ccc3c(c2)OCCO3)nnc1-c1ccncc1	77*	-1	-15	-3	-7	-5%
CC(=O)NCc1ccc(C(=O)COC(=O)c2ccc(C#N)cc2)o1	4	x	x	x	x	x
C=CCn1c(SCc2ccc(C#N)cc2)nnc1-c1ccc(C)cc1	61*	x	x	x	27	-2%
Cc1ccccc1N1CC(C(=O)Nc2ccc(S(=O)(=O)N3CCOCC3)cc2)CC1=O (configuration not stated)	85*	0	-13	-1	-11	-2%
C[C@H](CO)N1C[C@H](C)[C@@H](CN(C)Cc2ccncc2)Oc2ccc(NC(=O)Cc3cn(C)c4ccccc34)cc2C1=O	x	-2	5	5	9[16.7 µM]	x
COCCCNC1=C(Cl)C(=O)c2ccccc2C1=O	68*	18	-7	9	-1	-6%
CC(=O)c1ccc(S(=O)(=O)Nc2cccc(-n3cnnn3)c2)cc1	115*	56*	-14	1	7	-13%
Cc1ccc(NC(=O)CCN2CCN(C/C=C/c3ccccc3)CC2)cc1C	64*	x	x	x	-11	-14%
